Compounds with a hit are over-represented: about 19% of the library has one in this group of screens.
Giardia killer: Small Molecules that selectively kill Giardia lamblia: qHTS | Giardia lamblia trophozoite viability | activity change, % at 7.66 µM, hits read low | AID 540267, 2011 | 0.15% of 340,000 active; in the data active = activity change below about -80%; inconclusive = between about -30% and that limit;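 also: parasites exposed to compound for two days anaerobically before the ATP read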
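Luminescent ATP signal served as the viability read-out, measured 15-30 min after adding ATP detection reagent to trophozoites that had been incubated with compounds for 48 hrs at 37 deg C anaerobically at 100 cells/well.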
DT40 TDP1 CPT: qHTS for Inhibitors of human tyrosyl-DNA phosphodiesterase 1 (TDP1): qHTS in cells in presence of CPT; chicken DT40 Tdp1-/-;hTDP1 cells + 20 nM CPT, ATP luminescence, 48 h; Potency, µM (highest dose often 46.2 µM), without a hit: top-dose activity change, negative = growth inhibition, most hits filed as inhibitors; 12% of 420,000 active; also: potency is read from the fitted curve at half-maximal effect; nearly all actives have a fitted effect of over 55% in size
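Chicken DT40 Tdp1-/- cells stably complemented with human TDP1 were seeded at 400 cells/well in medium containing 20 nM camptothecin, exposed to pin-transferred compounds, and grown at 37 °C for at least 48 hr. Viability was read as ATP luminescence.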
ELG1 DNA repair: qHTS screen for small molecules that inhibit ELG1-dependent DNA repair in human embryonic kidney (HEK293T) cells expressing luciferase-tagged ELG1. HEK293T ELG1-luciferase reporter, luminescence, 16 h; DNA damage induced by 5-fluorouridine. Potency, µM (doses to about 46.1 µM), for the others: at the top dose activity change, negative = inhibition, most hits filed as inhibitors. 2.3% of 330,000 active; also: potency is read from the fitted curve at half-maximal effect; nearly all actives have a fitted effect of over 55% in size
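In this reporter screen, reduction of luminescence relative to DMSO vehicle indicated activity. Compounds and 5-fluorouridine were added together to 2,000 cells per well, incubated for 16 hr at 37 °C, then developed with ONE-Glo.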
IL-1B inflam inh: qHTS for Inhibitors of Inflammasome Signaling: IL-1-beta AlphaLISA Primary Screen; THP-1 LPS/ATP IL-1B secretion, AlphaLISA, 16 h; hits give low values; activity change, % at 57.5 µM; 4.7% of 360,000 active; AID 743279, 2014; in the data active = activity change below about -50%; inconclusive = mostly about -30% to -49%
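THP-1 cells pretreated 1 hr with compounds (up to 57.5 uM final), then stimulated with LPS (250 ng/mL final) plus ATP (1.25 mM final); secreted IL-1B measured by AlphaLISA after 16 hr, decreased signal indicating inhibition.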
TDP1 cell noCPT: qHTS for Inhibitors of human tyrosyl-DNA phosphodiesterase 1 (TDP1): qHTS in cells in absence of CPT; DT40 Tdp1-/- hTDP1 cells, no CPT, ATP luminescence, 48 h; Potency, µM (doses to about 46.2 µM), for the others: top-dose activity change, negative = growth inhibition, actives largely listed as inhibitors; 15% of 420,000 active; AID 686978, 2013; also: potency is read from the fitted curve at half-maximal effect; nearly all actives have a fitted effect of over 55% in size
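Compound effects on proliferation are scored in DT40 Tdp1-/-;hTDP1 cells in the absence of CPT. ATP levels (CellTiter-Glo luminescence) are recorded after a ≥48 hr, 37 °C incubation.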
TDP1 block: qHTS Assay for Inhibitors of Tyrosyl-DNA Phosphodiesterase (TDP1) | recombinant TDP1, AlphaScreen DNA substrate cleavage | 0.28% of 350,000 active | Potency, µM (titrated, usually from 130 µM), for the others: top-dose activity change, negative = inhibition, actives largely listed as inhibitors; also: potency is read from the fitted curve at half-maximal effect; nearly all actives have a fitted effect of over 40% in size
Target sequence (Q9NUW8 whole entry, looked up): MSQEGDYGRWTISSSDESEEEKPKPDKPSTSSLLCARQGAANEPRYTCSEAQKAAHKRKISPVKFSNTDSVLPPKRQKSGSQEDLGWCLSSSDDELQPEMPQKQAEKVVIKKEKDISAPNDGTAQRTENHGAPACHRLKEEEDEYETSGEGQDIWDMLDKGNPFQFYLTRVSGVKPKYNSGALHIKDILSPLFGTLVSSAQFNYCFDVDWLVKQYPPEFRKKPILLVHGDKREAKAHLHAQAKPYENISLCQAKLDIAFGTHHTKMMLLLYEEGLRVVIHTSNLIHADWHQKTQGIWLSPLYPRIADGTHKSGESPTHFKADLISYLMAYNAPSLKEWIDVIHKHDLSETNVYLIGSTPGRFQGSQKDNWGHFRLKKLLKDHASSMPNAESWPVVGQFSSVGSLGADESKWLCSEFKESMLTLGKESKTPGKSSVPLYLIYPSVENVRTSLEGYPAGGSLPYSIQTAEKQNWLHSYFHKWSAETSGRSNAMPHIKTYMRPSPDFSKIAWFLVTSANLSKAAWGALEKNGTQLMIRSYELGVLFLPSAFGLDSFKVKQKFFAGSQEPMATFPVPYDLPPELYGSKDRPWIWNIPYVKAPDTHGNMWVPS
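Here, a 5' biotin and 3' phosphotyrosine-FITC DNA oligonucleotide reports Tdp1 activity: intact substrate bridges AlphaScreen beads, while cleavage leaves a 3' phosphate and drops signal. All incubations at room temperature.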
An asterisk follows results filed as active; ? = inconclusive; . = not tested or not shown; ! = repeats disagree; [ ] = remark or other dose. Unless noted, calls follow the shape of the dose curve; as a rule, active = well fitted curve in the direction sought with a large enough effect; inconclusive = small, poorly fitted or top-dose-only effect, or another doubt; inactive = no such curve, though single readings can be large; an effect the other way counts as inactive or inconclusive. % is scaled to controls: 0 for no effect and ±100 for the full control effect.

SMILES	Giardia killer	DT40 TDP1 CPT	ELG1 DNA repair	IL-1B inflam inh	TDP1 cell noCPT	TDP1 block
CCOc1ccc(OCC)c(S(=O)(=O)NC2CC(C)(C)NC(C)(C)C2)c1	7	-12%	3%	-59*	-19%	2%
COc1ccc(-c2coc3c(CN4CCCCC4C)c(O)ccc3c2=O)cc1 (stereo unspecified)	-7	6.5µM*	?	-6	18µM*	.
Cc1nc2sc(-c3ccccc3)nn2c(=O)c1Br	-12	23µM*	?	1	?	3%
O=C(Nc1ccc(OC(F)F)cc1)c1nc(S(=O)(=O)Cc2ccccc2F)ncc1Cl	.	0.45µM*	.	.	1µM*	.
Cc1cccc(N2CC(C(=O)Nc3cccc(S(=O)(=O)N4CCCCC4)c3)CC2=O)c1C (stereo unspecified)	0	18µM*	?	-51*	?	1%
Cc1ccc(NC(=O)CN2CCN(C3CCCCC3)C(=O)C2=O)cc1	.	-27%	.	.	-17%	-4%
O=C(NNC(=O)c1ccccc1C(=O)O)c1ccc(S(=O)(=O)N2CCCCC2)cc1	3	-2%	16%	-4	-4%	4%
CCC(C)(C)C1CCC2(CC1)NC(=O)N(CC(=O)NC(C)CCc1ccccc1)C2=O (stereo unspecified)	3	?	1%	-5	12µM*	-7%
O=C(Nc1ccc(Br)cc1)c1ccc2c(c1)OCO2	12	-9%	?	?	13%	1%
Cc1ccc(-n2nnnc2CNC(=O)C(C)C)cc1C	.	-11%	.	.	-4%	0%
CSc1oc(-c2ccc(F)cc2)nc1S(=O)(=O)c1ccc(Br)cc1	.	?	.	.	?	-3%
COc1ccc(N2CCN(C(=O)CSc3ccc([N+](=O)[O-])cc3)CC2)cc1	-5	?	?	-10	23µM*	5%
CN(CCNC(=O)c1ccc(/C=N/O)nc1)Cc1ccccc1	18	-17%	11%	-7	-8%	5%
O=C(CN1CCCc2ccccc21)Nc1cccc(S(=O)(=O)N2CCOCC2)c1	4	?	0%	2	?	0%
C/C=C1\NC(=O)[C@H](CC(N)=O)N(C)C(=O)C([C@@H](C)O)NC(=O)C(CCCc2ccc(OC)cc2)NC(=O)[C@H](C(C)C)NC(=O)/C(=C\C)NC(=O)[C@H](O)[C@@H](C[C@@H](O)CCCCCCC)NC(=O)[C@H](C)NC(=O)CN(C)C(=O)[C@H](CCC(N)=O)NC1=O (stereo partly specified)	40	7.3µM*	.	50	8.2µM*	.
NC(c1ccccc1)c1csc(Nc2ccc(C(F)(F)F)cn2)n1 (stereo unspecified)	.	?	.	?	13µM*	.
C=CCn1c(=O)c2c(C)c(C)sc2n2c(Nc3ccccc3)nnc12	-4	23µM*	?	-18	23µM*	-2%
CC(C)(C)NC(=O)C[C@H]1C[C@H](C(=O)N2CCCCC2)[C@@]2(CCc3ccccc3)c3[nH]c4cc(-c5ccco5)ccc4c3CCN2C1=O	16	18µM*	-1%	0	23µM*	3%[56.1 µM]
Cc1oc2ccc(O)c(CN3CCOCC3)c2c1C(=O)Nc1ccc(C(C)C)cc1	.	16µM*	.	.	16µM*	4%
Cc1ccc(S(=O)(=O)N(Cc2cc3ccc(C)cc3[nH]c2=O)c2ccccc2)cc1	-7	?	9%	17	?	.
CN(CC(=O)Nc1c(Cl)cccc1Cl)C(=O)c1cc(S(=O)(=O)N(C)C)ccc1N1CCCC1	7	?	19%	5	-14%	3%
O=C(NCc1ccco1)c1ccc(Cn2c(SCc3ccccc3)nc3cccnc32)cc1	.	4.1µM*	.	.	26µM*	7%
COc1ccc(-c2cc(C(=O)N3CCN(c4ccccc4OC)CC3)no2)cc1	16	-1%	?	7	?	1%
Oc1cccc(-c2c3nc(c(-c4cccc(O)c4)c4ccc([nH]4)c(-c4cccc(O)c4)c4nc(c(-c5cccc(O)c5)c5ccc2[nH]5)CC4)C=C3)c1	.	27µM*	.	.	19µM*	.
C=CCC[C@@H](Cc1ccc(F)cc1)C(=O)OC[C@@H](NC(=O)[C@@H](CC=C)CC(=O)N(CCO)Cc1ccccc1)c1ccccc1	-4	15µM*	21µM*	-67*	26µM*	-1%
SMILES	Giardia killer	DT40 TDP1 CPT	ELG1 DNA repair	IL-1B inflam inh	TDP1 cell noCPT	TDP1 block
COCCn1c(CN(C)Cc2ccccc2)nc2c1c(=O)n(C)c(=O)n2C	7	?	?	46	?	0%
CCC/C=C/C1C(=O)C2OC2C2(OCC(CC)(CC)CO2)C1CO (stereo unspecified)	.	.	.	.	.	7%[21 µM]
O=C(COC(=O)C1=COCCO1)Nc1cc(Cl)c(Cl)cc1Cl	0	-14%	?	24	-9%	-1%
COc1ccc(-n2nc(C(=O)NCC(=O)N3CCN(c4ccccc4F)CC3)c3ccccc3c2=O)cc1OC	-5	?	?	?	13µM*	.
COc1cc2oc(=O)c(CC(=O)NCCc3ccccc3)c(C)c2cc1Cl	.	-2%	.	.	-15%	4%
O=C(Nc1ncc(Cc2ccc(SC(F)F)cc2)s1)c1ccccc1	-3	2.9µM*	?	-6	2.3µM*	4%
CCn1nc(-c2ccccc2)c(-c2ccccc2)c(C(=O)Nc2nc(C)c(C(C)=O)s2)c1=O	.	1.6µM*	.	.	1.6µM*	0%
O=C(COC(=O)COc1ccccc1[N+](=O)[O-])Nc1ccc(S(=O)(=O)N2CCCCC2)cc1	1	0%	-3%	1	-18%	4%
N=C(N)c1ccc(N=Nc2c(O)ccc3c2[nH]c2ccccc23)cc1	2	21µM*	.	-97*	7.3µM*	.
O=C(Nc1ccccc1)c1cc(C2COCCN2C(=O)c2cccs2)on1 (stereo unspecified)	.	-17%	.	87	-22%	.
Cn1c2ccccc2c2cnn(CC(=O)Nc3ccccc3C(F)(F)F)c(=O)c21	.	-3%	.	.	-9%	3%
O=C(Nc1ccccc1)Nc1ccc(Br)c(Cl)c1	-12	?	10%	?	16µM*	0%
CN1C[C@@H]2C[C@H]1CN2c1cc2c(cc1F)c(=O)c(C(=O)O)cn2C1CC1	.	6.7µM*	.	.	6.7µM*	-4%
CCN(CC)S(=O)(=O)c1ccc(-c2csc(C)n2)s1	-2	-10%	-1%	-4	-20%	6%

Source: PubChem BioAssay
